The results in this text go back to PubChem BioAssay (EPA / NIEHS).

The target in experiment [1] is chicken Estrogen Receptor (ERa), ESR1 (gene 396099) (UniProt P06212). Briefly: ATG_chERa_XSP2: Attagene TRANS-FACTORIAL Multi-Species (XSP2) HepG2 Assay for chicken Estrogen Receptor (ERa) (AID 2283817).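 Further: actives raise reporter signal above DMSO so AC50 reflects ER activation.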 Put shortly:
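Transiently transfected HepG2 cells expressing chimeric chicken ERa-GAL4 reporter units, dosed 24 h with 3 nM 6-alpha-fluorotestosterone and 1.5 nM norgestrel present. Reporter mRNA measured by RT-PCR and capillary electrophoresis; gain-of-signal fitted relative to DMSO.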

The test system of experiment [2] is zebrafish Estrogen Receptor (ER2a), gene 317734. In words: ATG_zfER2a_XSP2: Attagene TRANS-FACTORIAL Multi-Species (XSP2) HepG2 Assay for zebrafish Estrogen Receptor (ER2a) (AID 2283818).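 Further: hits raise reporter mRNA so AC50 reflects activation of zebrafish ER2a.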 The gist of the method:
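HepG2 cells transiently transfected with GAL4-UAS reporter units and chimeric zebrafish ER2a-Gal4, exposed 24 h; medium contains 3 nM 6-alpha-fluorotestosterone and 1.5 nM norgestrel. Reporter mRNA quantified by RT-PCR, HpaI digestion, capillary electrophoresis; gain versus DMSO.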

Experiment [3] concerns zebrafish Estrogen Receptor (ER2b), gene 317733. Briefly: ATG_zfER2b_XSP2: Attagene TRANS-FACTORIAL Multi-Species (XSP2) HepG2 Assay for zebrafish Estrogen Receptor (ER2b) (AID 2283823).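 Further: fitted upward as reporter gain over DMSO so potency reflects activation.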 The gist of the method:
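Cells used were HepG2, transiently transfected with chimeric nuclear receptor-Gal4 reporter units. After 24 h of chemical treatment, reporter transcripts were amplified by RT-PCR, labelled and sized by capillary electrophoresis, with induction analysed relative to DMSO.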

The nature of experiment [4]: ATG_M_32_XSP2: Attagene TRANS-FACTORIAL Multi-Species (XSP2) HepG2 Assay for M19 Transcription Factor (Internal Marker) (AID 2283826). The gist of the method: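 Transfected HepG2 (multiplexed GAL4-UAS reporters), 24 h chemical exposure, 3 nM 6-alpha-fluorotestosterone + 1.5 nM norgestrel added. RNA → oligo(dT) RT → PCR → 6-FAM primer extension → HpaI cut → CE. Fitted upward vs DMSO.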

In experiment [5] the test system is frog Estrogen Receptor (ER2), gene 100174814. Briefly: ATG_frER2_XSP2: Attagene TRANS-FACTORIAL Multi-Species (XSP2) HepG2 Assay for frog Estrogen Receptor (ER2) (AID 2283828). Put shortly:
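HepG2 cells transiently transfected with multiplexed GAL4-UAS reporter units expressing chimeric frog ER2–Gal4 protein; reporter mRNA measured 24 h after chemical dosing by RT-PCR, fluorescent labeling and capillary electrophoresis. Gain-of-signal fitted relative to DMSO baseline.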

Experiment [6] concerns the target Peroxisome proliferator-activated receptor gamma (Homo sapiens) (UniProt P37231). In words: ATG_hPPARg_XSP2: Attagene TRANS-FACTORIAL Multi-Species (XSP2) HepG2 Assay for human Peroxisome Proliferator-activated Receptor gamma (PPARg) (AID 2283829).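 Further: actives raise reporter mRNA above DMSO so AC50 reflects PPARg activation.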 Put shortly:
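After transfecting HepG2 with GAL4-UAS reporter constructs, cells are dosed for 24 h; total RNA is reverse-transcribed, PCR-amplified, FAM-labeled, HpaI-digested and resolved by capillary electrophoresis. Activity is measured as mRNA induction relative to DMSO.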

Experiment [7] has as its target Nuclear receptor subfamily 1 group I member 2 (Mus musculus) (UniProt O54915). Briefly: ATG_mPXR_XSP2: Attagene TRANS-FACTORIAL Multi-Species (XSP1) HepG2 Assay for mouse Pregnane X Receptor (PXR) (AID 2283831). Put shortly:
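Reporter transcripts were quantified by RT-PCR, FAM primer extension, HpaI digestion and capillary electrophoresis after 24 h of chemical exposure in transiently transfected HepG2 cells carrying chimeric receptor-GAL4 constructs; DMSO served as baseline.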

In experiment [8] the target is zebrafish Thyroid Hormone Receptor alpha (TRa), thraa (gene 30670) (UniProt Q98867). Briefly: ATG_zfTRa_XSP2: Attagene TRANS-FACTORIAL Multi-Species (XSP1) HepG2 Assay for zebrafish Thyroid Hormone Receptor alpha (TRa) (AID 2283832).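 Further: actives raise zebrafish TRa-Gal4 reporter transcript above DMSO baseline.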 The gist of the method: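 HepG2 cells transiently transfected with multiplexed GAL4-UAS reporter units expressing chimeric NR-Gal4 proteins; 24 h after dosing, reporter mRNA measured by RT-PCR, FAM labelling, HpaI digestion and capillary electrophoresis; gain of signal versus DMSO baseline.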

Experiment [9] relates to zebrafish Peroxisome Proliferator-activated Receptor gamma (PPARg), gene 557037. In words: ATG_zfPPARg_XSP2: Attagene TRANS-FACTORIAL Multi-Species (XSP2) HepG2 Assay for zebrafish Peroxisome Proliferator-activated Receptor gamma (PPARg) (AID 2283833).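 Further: actives increase reporter signal over DMSO so AC50 reflects activation.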 Put shortly: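 Multi-species TRANS format in HepG2, 24 h dosing; medium also contained 3 nM 6-alpha-fluorotestosterone and 1.5 nM norgestrel to stimulate androgen receptor. Zebrafish PPARg-GAL4 induced reporter mRNA was measured by RT-PCR/capillary electrophoresis.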

Experiment [10] deals with turtle Thyroid Hormone Receptor, alpha (TRa), gene 101949057. Briefly: ATG_trTRa_XSP2: Attagene TRANS-FACTORIAL Multi-Species (XSP1) HepG2 Assay for turtle Thyroid Hormone Receptor, alpha (TRa) (AID 2283834).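 Further: hits raise reporter mRNA over the DMSO baseline so AC50 marks activators.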 Put shortly: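 Transfection of HepG2 with multiple reporter transcription units, then chemical dosing for 24 h. Total RNA was reverse-transcribed, reporter sequences PCR-amplified and FAM-labelled, then sized by capillary electrophoresis. DMSO served as baseline.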

Experiment [11] can be described thus: ATG_M_61_XSP2: Attagene TRANS-FACTORIAL Multi-Species (XSP2) HepG2 Assay for M61 Transcription Factor (Internal Marker) (AID 2283835; active means hit-call score of the fitted dose curve at least 0.9, where 1 is the maximum; inactive means score below 0.9;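 further: active means a rise in signal above the DMSO baseline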). Put shortly:
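HepG2 cells transiently transfected with multiple GAL4-UAS reporter units; reporter mRNA measured 24 h after dosing by RT-PCR, fluorescent labelling and capillary electrophoresis. Medium contained 3 nM 6-alpha-fluorotestosterone and 1.5 nM norgestrel; internal marker, DMSO baseline.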

Experiment [12] has as its target human Thyroid hormone Receptor alpha (TRa), THRA (gene 7067) (UniProt P10827). In words: ATG_hTRa_XSP2: Attagene TRANS-FACTORIAL Multi-Species (XSP2) HepG2 Assay for human Thyroid hormone Receptor alpha (TRa) (AID 2283838). Put shortly:
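HepG2 cells transiently transfected with multiplexed GAL4-UAS reporter units and exogenous NR-GAL4 chimeras; 24 h chemical exposure with 3 nM 6-alpha-fluorotestosterone and 1.5 nM norgestrel present. Reporter mRNA measured by RT-PCR, FAM labelling, HpaI digestion, capillary electrophoresis; gain-of-signal versus DMSO.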

Experiment [13] addresses frog Thyroid hormone Receptor alpha (TRa), thra-a (gene 397942) (UniProt P15204). Briefly: ATG_frTRa_XSP2: Attagene TRANS-FACTORIAL Multi-Species (XSP2) HepG2 Assay for frog Thyroid hormone Receptor alpha (TRa) (AID 2283839).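 On AC50: AC50 reflects induction of frog TRa-driven reporter mRNA above DMSO baseline.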 The gist of the method:
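Transfect HepG2 with multiple reporter units (GAL4-UAS), dose chemical, incubate 24 h. Isolate RNA, reverse-transcribe, PCR-amplify reporter, label with 6-FAM by primer extension, digest with HpaI, run capillary electrophoresis; induction scored against DMSO.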

Experiment [14] has as its target human Thyroid hormone Receptor beta (TRb), THRB (gene 7068) (UniProt P10828). In words: ATG_hTRb_XSP2: Attagene TRANS-FACTORIAL Multi-Species (XSP2) HepG2 Assay for human Thyroid hormone Receptor beta (TRb) (AID 2283840).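 Further: actives raise reporter mRNA so potency reflects agonist-like gain of signal.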 Put shortly:
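Transient transfection of human HepG2 with multi-species NR-Gal4/GAL4-UAS reporter constructs; 24 h compound treatment; RNA isolation, reverse transcription, PCR and HpaI digest; capillary electrophoresis of labeled fragments; activity fitted upward versus DMSO.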

Experiment [15] relates to Sodium/Iodide Symporter (NIS), SLC5A5 (gene 6528). Briefly: CPHEA_Stoker_NIS_Inhibition_RAIU: CPHEA's Radioactive Iodide Uptake (RAIU) Assay for Sodium/Iodide Symporter (NIS) Inhibition, Stoker and Laws Labs (AID 2283841). Put shortly: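 Iodide uptake through human NIS is measured in an engineered HEK293T line. Cells take up 125I (329pM final) for 2 hours at room temperature alongside chemicals at 0.001–100uM. Retained radioactivity is counted, and the signal is expressed against DMSO controls.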

Experiment [16] in a line: ATG_M_19_XSP2: Attagene TRANS-FACTORIAL Multi-Species (XSP2) HepG2 Assay for M32 Transcription Factor (Internal Marker) (AID 2283822). The gist of the method: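 Internal background marker in a multi-species nuclear receptor TRANS panel: transfected HepG2 cells exposed 24 h, with 3 nM 6-alpha-fluorotestosterone and 1.5 nM norgestrel present. Readout is RT-PCR of reporter transcripts resolved by capillary electrophoresis, gain-of-signal versus DMSO.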

The target of experiment [17] is Estrogen receptor (Homo sapiens) (UniProt P03372). Briefly: ATG_hERa_XSP2: Attagene TRANS-FACTORIAL Multi-Species (XSP2) HepG2 Assay for human Estrogen Receptor (ERa) (AID 2283827). The gist of the method:
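HepG2 cells transiently transfected with multiplexed GAL4-UAS reporters driven by chimeric receptor-Gal4 proteins, dosed 24 h with 3 nM 6-alpha-fluorotestosterone and 1.5 nM norgestrel present. Reporter mRNA by RT-PCR and capillary electrophoresis; gain-of-signal fit versus DMSO.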

The nature of experiment [18]: ATG_XTT_Cytotoxicity_XSP2: Cytotoxicity Assessment in the Attagene TRANS-FACTORIAL Multi-Species (XSP2) HepG2 Assay (AID 2283837). Put shortly:
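HepG2 cells, transiently transfected with multiple reporter constructs, exposed to chemical for 24 h. Cell number assessed with XTT fluorescence read-out; loss of signal fitted relative to DMSO.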

Each structure is given as a SMILES string. “And” between values parts separate entries of the source, which are not always exact repeats. Identical values can stand only once. Records with an inconclusive call do not appear. Some structures have more than one record in an assay (separate samples or runs), and their calls can disagree. The source made the active and inactive calls. How the source made its calls, unless noted: active means hit-call score of the fitted dose curve at least 0.9, where 1 is the maximum; inconclusive means response in the unintended direction; inactive means score below 0.9.

Sequence of human Thyroid hormone Receptor beta (TRb), THRB (gene 7068) (P10828 whole entry, looked up, the tested form may be a part): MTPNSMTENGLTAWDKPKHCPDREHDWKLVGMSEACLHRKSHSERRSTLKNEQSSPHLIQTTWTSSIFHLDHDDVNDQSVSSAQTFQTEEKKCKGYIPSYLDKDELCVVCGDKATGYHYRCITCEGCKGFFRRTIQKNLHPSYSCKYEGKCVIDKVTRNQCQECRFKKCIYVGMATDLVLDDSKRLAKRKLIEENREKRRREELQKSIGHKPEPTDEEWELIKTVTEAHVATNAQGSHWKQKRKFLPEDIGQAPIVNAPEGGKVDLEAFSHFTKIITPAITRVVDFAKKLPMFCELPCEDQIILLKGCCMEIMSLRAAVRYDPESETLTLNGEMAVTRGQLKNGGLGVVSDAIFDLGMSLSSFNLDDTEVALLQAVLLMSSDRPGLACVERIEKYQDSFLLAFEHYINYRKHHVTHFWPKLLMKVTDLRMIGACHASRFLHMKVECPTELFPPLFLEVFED
Sequence of Nuclear receptor subfamily 1 group I member 2 (Mus musculus) (O54915 whole entry, looked up, the tested form may be a part): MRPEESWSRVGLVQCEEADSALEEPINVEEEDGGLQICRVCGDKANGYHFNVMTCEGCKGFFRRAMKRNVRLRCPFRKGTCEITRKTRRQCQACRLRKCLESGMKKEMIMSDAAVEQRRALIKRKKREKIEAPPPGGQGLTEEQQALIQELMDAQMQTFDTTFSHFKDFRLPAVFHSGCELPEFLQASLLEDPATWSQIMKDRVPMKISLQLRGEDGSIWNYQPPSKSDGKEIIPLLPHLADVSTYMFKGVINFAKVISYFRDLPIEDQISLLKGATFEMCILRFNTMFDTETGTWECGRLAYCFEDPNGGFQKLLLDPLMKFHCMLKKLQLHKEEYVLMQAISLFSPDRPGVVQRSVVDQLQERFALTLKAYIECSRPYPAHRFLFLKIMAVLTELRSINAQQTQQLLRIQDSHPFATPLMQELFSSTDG
Sequence of Peroxisome proliferator-activated receptor gamma (Homo sapiens) (P37231 whole entry, looked up, the tested form may be a part): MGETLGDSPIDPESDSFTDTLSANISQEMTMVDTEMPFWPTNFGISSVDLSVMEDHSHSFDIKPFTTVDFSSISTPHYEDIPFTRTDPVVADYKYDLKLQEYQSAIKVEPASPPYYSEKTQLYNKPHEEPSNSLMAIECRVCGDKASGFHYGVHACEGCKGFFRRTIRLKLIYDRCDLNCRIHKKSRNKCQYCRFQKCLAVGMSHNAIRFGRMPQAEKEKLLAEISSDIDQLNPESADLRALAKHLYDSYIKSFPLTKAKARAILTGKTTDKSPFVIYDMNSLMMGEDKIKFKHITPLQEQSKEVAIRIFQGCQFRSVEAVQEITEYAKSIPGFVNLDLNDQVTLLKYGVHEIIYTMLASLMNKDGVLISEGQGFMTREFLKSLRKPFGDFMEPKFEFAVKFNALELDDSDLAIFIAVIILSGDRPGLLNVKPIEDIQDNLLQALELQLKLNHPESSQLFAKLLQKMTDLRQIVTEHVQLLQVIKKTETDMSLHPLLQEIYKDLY
Sequence of human Thyroid hormone Receptor alpha (TRa), THRA (gene 7067) (P10827 whole entry, looked up, the tested form may be a part): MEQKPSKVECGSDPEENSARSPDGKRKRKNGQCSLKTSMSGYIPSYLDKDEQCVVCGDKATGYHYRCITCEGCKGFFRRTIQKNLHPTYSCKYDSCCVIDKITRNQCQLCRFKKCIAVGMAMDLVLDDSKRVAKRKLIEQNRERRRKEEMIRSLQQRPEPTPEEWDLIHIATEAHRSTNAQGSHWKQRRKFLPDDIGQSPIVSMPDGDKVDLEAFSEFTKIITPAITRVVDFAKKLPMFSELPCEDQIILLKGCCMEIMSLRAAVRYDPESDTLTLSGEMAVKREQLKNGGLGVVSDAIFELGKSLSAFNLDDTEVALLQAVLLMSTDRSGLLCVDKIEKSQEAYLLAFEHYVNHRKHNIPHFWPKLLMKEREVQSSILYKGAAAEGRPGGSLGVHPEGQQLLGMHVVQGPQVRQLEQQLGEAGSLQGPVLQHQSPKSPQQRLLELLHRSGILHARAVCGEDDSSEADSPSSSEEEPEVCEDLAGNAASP
Sequence of zebrafish Thyroid Hormone Receptor alpha (TRa), thraa (gene 30670) (Q98867 whole entry, looked up, the tested form may be a part): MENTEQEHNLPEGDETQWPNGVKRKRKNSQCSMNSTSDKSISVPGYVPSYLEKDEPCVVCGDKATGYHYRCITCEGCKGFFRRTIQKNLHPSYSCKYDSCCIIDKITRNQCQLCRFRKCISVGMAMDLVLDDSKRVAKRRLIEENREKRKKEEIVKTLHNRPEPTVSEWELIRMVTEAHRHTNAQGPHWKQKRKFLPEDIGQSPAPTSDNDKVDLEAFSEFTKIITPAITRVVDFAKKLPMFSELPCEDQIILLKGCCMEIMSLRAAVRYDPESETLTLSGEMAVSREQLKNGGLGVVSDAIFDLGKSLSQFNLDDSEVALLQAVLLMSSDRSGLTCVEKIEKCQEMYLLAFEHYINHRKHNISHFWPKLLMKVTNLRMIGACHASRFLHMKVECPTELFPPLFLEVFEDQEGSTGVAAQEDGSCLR
Sequence of chicken Estrogen Receptor (ERa), ESR1 (gene 396099) (P06212 whole entry, looked up, the tested form may be a part): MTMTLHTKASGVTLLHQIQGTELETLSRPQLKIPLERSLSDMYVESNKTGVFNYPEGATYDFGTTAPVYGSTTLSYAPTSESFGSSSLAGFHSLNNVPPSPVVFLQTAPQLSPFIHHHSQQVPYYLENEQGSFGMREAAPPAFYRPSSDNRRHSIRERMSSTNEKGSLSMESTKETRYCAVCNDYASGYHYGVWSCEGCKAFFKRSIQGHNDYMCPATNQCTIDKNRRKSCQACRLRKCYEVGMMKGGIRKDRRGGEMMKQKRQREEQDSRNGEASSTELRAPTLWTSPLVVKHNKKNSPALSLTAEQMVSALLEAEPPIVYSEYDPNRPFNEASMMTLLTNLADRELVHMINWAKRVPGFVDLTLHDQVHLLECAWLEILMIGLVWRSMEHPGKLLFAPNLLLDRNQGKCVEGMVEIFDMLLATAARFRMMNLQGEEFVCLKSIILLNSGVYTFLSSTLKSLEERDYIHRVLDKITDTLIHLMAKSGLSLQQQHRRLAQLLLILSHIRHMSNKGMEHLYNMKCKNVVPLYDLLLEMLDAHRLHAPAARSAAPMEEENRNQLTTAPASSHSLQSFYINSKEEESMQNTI
Sequence of frog Thyroid hormone Receptor alpha (TRa), thra-a (gene 397942) (P15204 whole entry, looked up, the tested form may be a part): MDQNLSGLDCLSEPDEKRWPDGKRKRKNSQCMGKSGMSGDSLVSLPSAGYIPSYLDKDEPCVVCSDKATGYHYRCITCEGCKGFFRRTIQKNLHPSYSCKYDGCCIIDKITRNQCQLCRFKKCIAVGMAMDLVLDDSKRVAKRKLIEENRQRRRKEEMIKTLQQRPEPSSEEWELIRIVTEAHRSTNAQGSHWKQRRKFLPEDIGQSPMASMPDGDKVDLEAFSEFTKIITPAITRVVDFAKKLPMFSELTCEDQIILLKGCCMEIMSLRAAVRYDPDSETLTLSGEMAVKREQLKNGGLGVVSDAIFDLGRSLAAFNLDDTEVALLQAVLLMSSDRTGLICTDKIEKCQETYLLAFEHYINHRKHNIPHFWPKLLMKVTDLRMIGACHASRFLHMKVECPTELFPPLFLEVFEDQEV
Sequence of Estrogen receptor (Homo sapiens) (P03372 whole entry, looked up, the tested form may be a part): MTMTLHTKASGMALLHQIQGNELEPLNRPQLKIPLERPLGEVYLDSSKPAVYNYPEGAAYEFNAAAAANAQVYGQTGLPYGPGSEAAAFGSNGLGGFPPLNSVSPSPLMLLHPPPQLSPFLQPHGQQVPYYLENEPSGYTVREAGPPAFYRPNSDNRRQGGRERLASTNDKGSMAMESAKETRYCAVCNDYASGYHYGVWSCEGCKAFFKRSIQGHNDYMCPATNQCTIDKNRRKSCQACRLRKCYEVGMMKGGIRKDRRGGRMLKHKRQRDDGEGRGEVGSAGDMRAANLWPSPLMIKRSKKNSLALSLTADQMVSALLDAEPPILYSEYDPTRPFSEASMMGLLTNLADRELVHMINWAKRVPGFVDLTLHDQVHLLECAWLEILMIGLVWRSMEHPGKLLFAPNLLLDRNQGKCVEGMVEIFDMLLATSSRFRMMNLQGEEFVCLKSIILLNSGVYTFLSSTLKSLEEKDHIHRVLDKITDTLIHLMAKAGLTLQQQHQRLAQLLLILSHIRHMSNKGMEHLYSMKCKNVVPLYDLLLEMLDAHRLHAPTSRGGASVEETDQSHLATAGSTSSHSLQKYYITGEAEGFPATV

By AC50 is commonly meant the concentration at which the activity in the assay is half-maximal. On to `CCC(CC)Nc1c([N+](=O)[O-])cc(C)c(C)c1[N+](=O)[O-]`, for which the AC50 was 5.63 µM (active) and 4.3 µM (active) in [1]; 18.1 µM (active) and 7.12 µM (active) in [3]; 8.22 µM (active) and 4.99 µM (active) in experiment [5]; 266 nM (active) and 269 nM (active) in experiment [7]. Moreover, the outcome in experiment [2], in experiment [4], in experiment [6], in [8], in [9] and in experiment [10] was inactive. In addition, the compound was called inactive in [11], in experiment [12], in experiment [13], in experiment [14] and in [15].

As for `CC[C@H](C)[C@H]1O[C@]2(C=C[C@@H]1C)C[C@@H]1C[C@@H](C/C=C(\C)[C@@H](O[C@H]3C[C@H](OC)[C@@H](O[C@H]4C[C@H](OC)[C@@H](NC)[C@H](C)O4)[C@H](C)O3)[C@@H](C)/C=C/C=C3\CO[C@@H]4[C@H](O)C(C)=C[C@@H](C(=O)O1)[C@]34O)O2`, the AC50 in experiment [15] is 13.3 µM (active).

Take `CCCCSP(=O)(SCCCC)SCCCC`: in experiment [15], the outcome was inactive.

For `Nc1c(Cl)cc([N+](=O)[O-])cc1Cl`, the AC50 in [1] is 26.8 µM (active); in experiment [3], 25.3 µM (active) and 49.6 µM (active); in experiment [17], 10.9 µM (active) and 17.4 µM (active); in [6], 25.7 µM (active) and 34.9 µM (active); in experiment [7], 10.8 µM (active) and 9.9 µM (active); in experiment [10], 23.6 µM (active) and 29.8 µM (active). Further, the AC50 in experiment [12] is 43.6 µM (active) and 22.8 µM (active); in experiment [13], 27.1 µM (active); in [14], 27.6 µM (active) and 82.2 µM (active). Moreover, the compound was classed as inactive in experiment [1], in experiment [2], in experiment [16], in experiment [4], in [5] and in [8]. In addition, the compound was classed as inactive in experiment [9], in experiment [18] and in experiment [15].
